# MazEF act: increases E. coli MazEF RNase cleavage of RNA; P0AE70; FAM/BHQ RNA-DNA oligo cleavage fluorescence, 5 h; activation, % at 20 µM; 0.32% of 350,000 active; AID 504720; in the data active means activation above about 50%
# BoNT-A LC inh2: BoNT A light chain protease inhibition; multiplex microsphere protease substrate cleavage, flow cytometry; inhibition, % at 10 µM; 0.17% of 360,000 active; AID 588499; further: plate controls were buffer without enzyme for full effect and enzyme alone for no effect
# BoNT-F LC inh: blocks Botulinum neurotoxin F light chain protease | Multiplex microsphere protease cleavage assay, flow cytometry | inhibition, % at 10 µM | 0.22% of 360,000 active | AID 588497; in the data active means inhibition above about 35%, passing the limit was not always enough; inconclusive means no clear call, values can overlap the other calls; further: plate controls were buffer without enzyme for full effect and enzyme alone for no effect
# Anthrax LF inh2: anthrax lethal factor protease inhibition; P15917; multiplex microsphere protease cleavage assay, LF; inhibition, % at 10 µM; 0.12% of 360,000 active; further: plate controls were buffer without enzyme for full effect and enzyme alone for no effect
# Target sequence (P15917 whole entry, looked up): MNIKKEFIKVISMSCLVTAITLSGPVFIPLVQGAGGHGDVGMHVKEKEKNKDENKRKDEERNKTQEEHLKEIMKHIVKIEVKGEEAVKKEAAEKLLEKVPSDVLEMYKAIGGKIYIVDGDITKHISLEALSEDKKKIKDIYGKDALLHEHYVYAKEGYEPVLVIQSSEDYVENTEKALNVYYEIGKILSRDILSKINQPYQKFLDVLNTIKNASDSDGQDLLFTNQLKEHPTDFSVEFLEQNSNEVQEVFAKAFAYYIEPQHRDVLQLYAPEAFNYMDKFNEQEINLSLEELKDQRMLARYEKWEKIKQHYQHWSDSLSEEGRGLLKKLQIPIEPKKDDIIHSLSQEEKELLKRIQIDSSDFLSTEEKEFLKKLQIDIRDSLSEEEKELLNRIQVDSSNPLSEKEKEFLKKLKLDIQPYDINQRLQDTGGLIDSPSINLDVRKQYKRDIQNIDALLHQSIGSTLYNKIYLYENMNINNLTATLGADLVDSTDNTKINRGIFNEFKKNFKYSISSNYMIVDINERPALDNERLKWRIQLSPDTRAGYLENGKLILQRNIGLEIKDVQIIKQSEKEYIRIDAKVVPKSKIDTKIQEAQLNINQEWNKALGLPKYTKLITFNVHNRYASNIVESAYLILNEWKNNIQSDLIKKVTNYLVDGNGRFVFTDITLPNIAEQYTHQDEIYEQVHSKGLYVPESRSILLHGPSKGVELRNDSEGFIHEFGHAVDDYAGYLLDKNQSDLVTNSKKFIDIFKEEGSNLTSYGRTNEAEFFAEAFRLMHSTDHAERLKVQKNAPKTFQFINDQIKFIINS
# Autofluor counter: compound fluorescence in toxin protease inhibitor counterscreen. AID 624483. fluorescence intensity (test concentration not listed). compound autofluorescence counterscreen, microsphere flow cytometry; stronger effect = higher value. 3.1% of 360,000 active; in the data active means fluorescence intensity above about 16000; inconclusive means no clear call, values can overlap the other calls
# * = called active by the depositor; ? = inconclusive; / = not tested or not shown. Only some compounds are listed: those with a hit (about 3.7% of all), similar ones and a draw of the others. Unless noted, no stated cut-off is given here; in the data, active means inhibition above about 30%; inconclusive means no clear call, values can overlap the other calls; inactive means below that.
SMILES,MazEF act,BoNT-A LC inh2,BoNT-F LC inh,Anthrax LF inh2,Autofluor counter
COc1ccc(C(=O)NC(C)c2ccc(-n3ccnc3)cc2)cc1[N+](=O)[O-] (centres undefined),9,-2,12,-2,3574
CCOc1ccc(C2=Nn3c(nnc3-c3cccnc3)SC2)cc1,6,?,-3,-1,20067*
Cc1nc2c(oc3ccccc32)c(=O)o1,10,0,-3,-3,16908*
O=C(Nc1ccccc1N1CCCCC1)C1CCN(C(=O)c2ccc(Cl)cc2)CC1,13,-2,4,0,6580
COc1cccc2c(C)nc(Nc3nc(CSc4nnc(C)s4)cc(=O)[nH]3)nc12,62*,1,4,-4,3194
CCOC(=O)c1nn(-c2ccc(F)cc2)c2nc(CC(C)C)c(C#N)c(=O)n12,10,8,12,-20,18268*
CCOC(=O)C1=C[C@@H](C(C)(C)C)N(S(=O)(=O)c2ccc(C)cc2)[C@H]1c1ccc(C)cc1,/,-1,-13,-3,5988
CCOC(=O)c1c(CN2CCN(C)CC2)oc2ccc(OC)cc12,2,2,2,0,16006
Cc1ccc(NC(=O)c2c(C(F)(F)F)nn(C)c2SCc2cccc(C(F)(F)F)c2)cc1C,-1,-2,-8,-5,16554*
O=C(Nc1ccc(N2CCCCC2)cc1)c1ccc2c(c1)OCCO2,-8,?,-2,-3,23082*
Cc1ccnc(NC2(C(F)(F)F)N=C3SCCN3C2=O)c1 (centres undefined),-1,0,0,-3,4066
CCCCNC(=O)C1c2ccccc2OCC(=O)N1C1CC1 (centres undefined),/,1,3,9,5002
Cc1ccc(-c2ccc(=O)n(CC(=O)Nc3cccc(C(=O)N4CCN(C)CC4)c3)n2)cc1,-13,?,2,-9,19402*
Cc1sc2nc(SCC(=O)N3CC(C)OC(C)C3)n(C)c(=O)c2c1C (centres undefined),-4,1,6,2,5404
Cc1ccc(-c2ccc(=O)[nH]n2)cc1,4,-2,-3,1,21252*
CCCCn1c(=O)[nH]c(=O)c2c1nc(-c1cccc(OC)c1)n2C,-36,-6,-25,-7,4241
Cn1c(N2CCCCC2)nc2c1c(=O)[nH]c(=O)n2C,1,0,-1,-5,16214*
Cc1ccc2cc(C#N)c(N3CCCN(C(=O)C4CCCO4)CC3)nc2c1C (centres undefined),-1,13,10,13,16171*
COc1ccccc1-c1noc(-c2ccccc2C(=O)Nc2cccnc2)n1,2,2,2,2,22521*
Cc1ccc(S(=O)(=O)Nc2ccccc2F)cc1C(=O)N1CCN(c2ccccc2O)CC1,3,-1,2,-5,8256
COc1ccc(N/C=C\C(=O)c2ccc(C)cc2)cc1OC,255*,0,-1,-4,2681
O=C(Cn1c(C(F)(F)F)nc2ccccc21)OCC(=O)c1c[nH]c2ccccc12,4,57*,-9,20,4605
C[C@@H]1CN([C@H](C)CO)C(=O)CCCn2cc(nn2)CO[C@H]1CN(C)S(=O)(=O)c1ccc2ccccc2c1,5,0,2,0,3472
O=C(O)CCc1nn2c3ccccc3n(CCN3CCCCC3)c2nc1=O,9,-4,-6,0,17537*
Cc1ccc(-c2nnc(SCC(=O)Nc3sc(C)c(C)c3C#N)n2C)cc1,-48,0,-7,-1,2117
SMILES,MazEF act,BoNT-A LC inh2,BoNT-F LC inh,Anthrax LF inh2,Autofluor counter
COc1ncc(-c2ccc(N3C(c4ccsc4)=Cc4ccc(F)cc4C3CC(C)=O)cc2)cn1 (centres undefined),/,2,-2,5,6087
COc1ccc(-c2ccc(-c3nnc(Cc4ccc(OC)c(OC)c4)o3)cc2)cc1,-14,1,4,-5,22185*
Cc1cc(S(=O)(=O)N2CCCC2)ccc1OCC(=O)Nc1ccccc1,4,1,6,0,4562
COc1ccc(CNCCNC(=O)c2nonc2N)cc1OC,-55,0,?,-9,?
O=C(Nc1cc(Cl)cc(Cl)c1)c1cnn2cccnc12,-23,0,-3,-3,4454
CCOC(=O)Cc1c(C)nc2c(C#N)c[nH]n2c1=O,-13,-1,-2,3,23050*
CCOC(=O)c1sc(NC(=O)CSc2nc(C)cc(-c3ccccc3)n2)c(C#N)c1C,0,2,-1,-7,19559*
COc1cccc(C(C(=O)NC2CCCCC2)N(C(=O)Cc2cccs2)c2ccc(-n3cnnn3)c(OC)c2)c1 (centres undefined),-8,0,2,-1,22984*
Nc1nnc(-c2ccc(F)cc2)s1,-10,0,-9,3,8383
CC(=O)Nc1ccc(CNc2nc3cc(-c4ccsc4)sc3c(=O)n2C)cc1,/,0,1,-6,3457
CN(c1ccccc1C(=O)Nc1cccc(Cl)c1Cl)S(C)(=O)=O,5,0,0,-2,22508*
CC(C(c1ccc2c(c1)OCO2)c1c(N)n(C)c(=O)n(C)c1=O)[N+](=O)[O-] (centres undefined),11,-3,-12,5,2890
CCC1CN(C(=O)N2CCC(C(=O)NCc3cc(OC)c(OC)c(OC)c3)CC2)c2ccccc2O1 (centres undefined),8,0,-4,1,5547
O=C(NC1CCCCC1)c1cc2c(cc1Cl)N1CCCCCC1=NS2(=O)=O,4,-8,9,-4,6784
Cc1ccc(-n2nc(C)cc2NC(=O)COc2cc(C)cc3oc(=O)c4c(c23)CCC4)cc1,45,1,3,-1,22051*
Cc1ccc(-c2nc(C=Nc3ccc(O)cc3)c(O)o2)cc1,25,-2,3,6,3595
CCCCC(CCC(=O)Nc1nccs1)C(=O)O (centres undefined),0,?,0,-2,20150*
COc1ccc(CN2CCN(Cc3ccc(Br)cc3)CC2)c(OC)c1OC,2,0,1,0,3718
COc1cccc(C(=O)N2CCC[C@@H]2C(=O)N2CCC[C@@H]2C(=O)NCc2ccccc2Cl)c1,/,1,-2,-7,5643
Cc1cc(N2C(=O)C(O)=C(C(=O)c3cccs3)C2c2ccccc2)no1 (centres undefined),4,-3,-7,-2,17508*
O=C(COC(=O)c1cnccn1)NCc1ccccc1,-6,-1,-4,1,20877*
CC1=C(C(=O)Nc2ccc(Cl)cc2)C(c2cccs2)n2nnnc2N1 (centres undefined),5,?,-3,-2,23559*
N#Cc1c(OCC(=O)c2ccccc2)nc2c(c1-c1ccco1)CCc1ccccc1-2,-3,5,7,-14,18221*
CCOc1ccc(CC(=O)Nc2sc(Cc3ccccc3)c(C)c2C(N)=O)cc1OCC,-2,2,3,3,23316*
CCCC(=O)N(CCN1CCOCC1)c1nc2c(F)cc(F)cc2s1,-29,/,/,/,/
COc1ccccc1-c1cc2c(c3c1ccn3C)C1CCC2O1 (centres undefined),/,10,10,21,5495
Cc1cc(NC(=O)c2ccc(NC(=O)CC(C)C)cc2)no1,-1,5,9,-4,19975*
